# Experimental data from PubChem BioAssay (NCI).
# About 83,000 compounds went through this panel and 20% of them were active in at least one assay; those are over-represented in the sample as a whole.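 Cell lines were cultured in 96-well plates, exposed to a single compound concentration, and assessed for percent growth 48 hours later.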 Active and inactive are the calls of the source. Rule for the calls: active = growth percent below 10; inactive = the rest.
# System: HL-60(TB) leukemia
# Assay: NCI-60 one-dose screen, 48 h (100 = growth as untreated, 0 = no growth, -100 = all killed)
# Conditions: 10 µM unless noted
row,Structure (SMILES),growth
1,C=CCn1c(SCC(=O)Nc2ccc(C(=O)/C=C/c3ccc(Cl)cc3)cc2)nnc1-c1ccccc1,80.9% (inactive)
2,COc1cc(-c2csc(NC(=O)Nc3cc(C(F)(F)F)cc(C(F)(F)F)c3)n2)cc(OC)c1OC,12% (inactive)
3,COC(=O)C1OC1c1cc([N+](=O)[O-])ccc1OC (stereo not given),99.1% (inactive)
4,Cc1nc2cc(Nc3nc(Nc4ccc(F)cc4)nc(-c4cccs4)n3)ccc2n1Cc1ccccc1,28.1% (inactive)
5,O=CNCCc1ccccc1,87.6% (inactive)
6,Clc1cc(Cl)c(Cl)nn1,69.7% (inactive)
7,CCOC(=O)N1CCN(c2nc(Nc3cc(C)[nH]n3)c3ccccc3n2)CC1,26.3% (inactive)
8,Cc1ccc2c(Cn3cc(CSc4nc5ccccc5o4)nn3)cc(=O)oc2c1,109% (inactive)
9,CC(=O)Nc1ccc(C(=O)Nc2cc(-c3ccccc3)ccc2N)cc1,65.5% (inactive)
10,CCCN(CCSSCCNc1nc(N(C)O)nc(N(C)O)n1)c1nc(N(C)O)nc(N(C)O)n1,88% (inactive)
11,ClC1=C(Cl)C(Cl)=C(Cl)C1=Cc1ccccc1,-8.87% (active)
12,CC(C)(CCCN=C(N)Nc1ccc(Cl)cc1)c1ccc(F)cc1,93.4% (inactive)
13,[Cu+].[NH-][C@H]1C[N-]C(=O)[C@H]([C@H]2CCN=C(N)N2)[N-]C(=O)/C(=C\NC(N)=O)[N-]C(=O)[C@H](CNC(=O)C[C@@H](N)CCCN)[N-]C(=O)[C@H](CO)[N-]C1=O,104% (inactive)
14,N#Cc1cnc2cc(OC[C@H](O)CO)c(NC(=O)CC3CSSC3)cc2c1Nc1ccc(OCc2cccc(F)c2)c(Cl)c1,-83.4% (active)
15,O=C(NCCc1ccccc1)Nc1ccc2cc3ccc(NC(=O)NCCc4ccccc4)cc3nc2c1,-46.9% (active)
16,FC(F)(F)c1ccc2c(c1)Sc1ccccc1N2,72.6% (inactive)
17,COc1ccc(-c2cc(-c3cccnc3)nc3sc4c(=O)n(-c5ccc(C)cc5)cnc4c23)cc1OC,107% (inactive)
18,COc1ccc2c(O)c(/C=C3\N=Nc4nc(C)ccc43)oc2c1CC1CCNCC1,94.3% (inactive)
19,COc1ccc(/C=N/NC(=O)CN2CCN(c3cc4c(cc3F)c(=O)c(C(=O)O)cn4C3CC3)CC2)cc1O,92% (inactive)
20,CN1CCN(CC(O)COc2c(Br)c(Br)c(Br)c3c2OC(C)(C)C3)CC1 (stereo not given),35.5% (inactive)

row,Structure (SMILES),growth
1,COc1cccc2c1C(=O)c1c(O)c3c(c(O)c1C2=O)C[C@@](O)(C(C)=O)C[C@@H]3OC1CC(N)C(O)C(C)O1 (stereo not given in full),-63.3% (active)
2,O=CN1N=C(c2cccc(Nc3ccnc4cc(Cl)ccc34)c2)CC1c1ccccc1 (stereo not given),-1.22% (active)
3,CN(C)c1ccc(CNCCO)cc1,96.1% (inactive)
4,O=C1/C(=C/c2ccc(Cl)cc2)SC(=Nc2ccc(Cl)cc2)N1Cc1nc2ccccc2[nH]1,95.8% (inactive)
5,CC(C)(C)n1cc(-c2ccnc(NCCCNS(=O)(=O)c3ccc(Cl)cc3)c2)c(-c2cccc(O)c2)n1,-46.1% (active)
6,COc1cc2c(c(OC)c1OC)C(=O)CC(c1cccc(C(=O)Nc3cccc(Br)c3)c1)O2 (stereo not given),91.8% (inactive)
7,CC1(C)C(N)=Nc2cc(OCCCN3Cc4ccccc4C3)c(OCC3CC3)cc21,36.2% (inactive)
8,Cc1ccc(-c2nc(SCC(=O)Nc3nc(-c4ccc(Cl)cc4)cs3)[nH]c(=O)c2C#N)cc1,111% (inactive)
9,COc1c(B(O)O)cccc1-c1nc2ccc3[nH]ncc3c2c2c1C1CCC2C1 (stereo not given),20% (inactive)
10,O=c1ccc(N=Nc2ccc([N+](=O)[O-])cc2)ccc1O,10% (inactive)
11,CC(=O)Nc1nc(C)c(C(=O)N/N=C/N2CCCCC2)s1,131% (inactive)
12,CC(=O)n1cc([C@H]2CC[C@H](c3cn(C(C)=O)c4ccccc34)c3c2[nH]c2ccccc32)c2ccccc21,111% (inactive)
13,CCOC(=O)C1=C(c2ccccc2)N=C2N(c3ccccc3)N=C(C(C)=O)N2C1c1ccc(F)cc1 (stereo not given),89.8% (inactive)
14,COC(=O)[C@@]12CC=C(C)[C@]3(C[C@H](c4ccoc4)OC3=O)[C@H]1C=C[C@@H](O)[C@@]2(O)C(=O)OC,107% (inactive)
15,c1ccc2cc(-c3n(Cc4ccc5ccccc5n4)c4ccccc4[n+]3Cc3ccc4ccccc4n3)ccc2c1,-55.1% (active)
16,C/C(=N\Nc1ccccc1)c1ccc(NC2=CC(=O)c3ccccc3C2=O)cc1,80.6% (inactive)
17,C#CCOCC1CN(C)C(=O)O1 (stereo not given),89.4% (inactive)
18,C/C(=C(/c1ccccc1)c1ccc(N2C(=O)c3cccc4c(NCc5ccccc5)ccc(c34)C2=O)cc1)c1ccccc1,103% (inactive)
19,COc1ccc(NC(=O)c2sc3nc(C)c(C(=O)c4ccccc4)cc3c2N)cc1,78.8% (inactive)
20,CNc1ccc(Nc2ccc(S(=O)(=O)O)cc2)c2c1C(=O)c1ccccc1C2=O,120% (inactive)
